{
  "source": "PubChem BioAssay (NCATS)",
  "note": "Records with an inconclusive call do not appear. A number with no mark means an inactive call. Calls follow the shape of the full dose curve. Starred links: 1 amine or outer side, 2 acyl side, 3 side chain; linkers in the order of their positions; H or OH if unused. Positions of bridges follow the written chain, without caps; N, C: chain ends. Non-standard residues stand in square brackets, D forms with d. Residues, ends and D or L forms follow the SMILES beside them. Groups on a side chain read outwards from the residue. ξ: configuration not given here. *: point of attachment. X1 = CCCCCCCCCC(=O)[C@H](C(=O)[*:2])[C@@H]1CNC(=O)[C@@H](N[*:1])CS1; Phe(3R-OH) = O=C([C@@H](N[*:1])[C@H](O[*:3])c1ccccc1)[*:2]; NMeTrp(4-OMe) = CN[C@@H](Cc1c[nH]c2cccc(OC)c12)C(=O)O; X4 = O=C(C1CC2(c3ccc(O)cc3)c3ccccc3NC2N1[*:1])[*:2]; ξThr(3R)(O-yl) = C[C@@H](O[*:3])C(N[*:1])C(=O)[*:2]; Phg(4-OMe) = COc1ccc([C@H](N)C(=O)O)cc1; d(aIle) = CC[C@H](C)[C@@H](N)C(=O)O; d(aThr) = C[C@@H](O)[C@@H](N)C(=O)O; NMeThr(3ξ) = CN[C@H](C(=O)O)C(C)O; NMeF = CN[C@@H](Cc1ccccc1)C(=O)O; ξW = NC(Cc1c[nH]c2ccccc12)C(=O)O; NMeL = CN[C@@H](CC(C)C)C(=O)O; NMeV = CN[C@H](C(=O)O)C(C)C; ξIle = CC[C@H](C)C(N)C(=O)O; ξY = NC(Cc1ccc(O)cc1)C(=O)O; Isobutyryl = CC(C)C(=O)*; Hexanoyl = CCCCCC(=O)*; ξV = CC(C)C(N)C(=O)O",
  "data": [
    {"assay": "qHTS for inhibitors of Rabies Virus screened against the NCATS CANVASS Library (AID 1347402); also: 0% is about no effect", "conditions": "Rabies virus infection cell assay; series mostly up to 45.9 µM; activity change, negative = inhibition: at the top concentration", "values": [
      {"smiles": "O=C1CC(c2ccc(O)cc2)Oc2ccccc21", "note": "(stereo not given)", "activity change, negative = inhibition": "-28.2%"},
      {"smiles": "COc1cc2c(cc1OC)[C@@H](c1ccc3c(c1)OCO3)C(C)[C@@H](C)C2=O", "note": "(stereo not given in full)", "activity change, negative = inhibition": "-22%"},
      {"smiles": "C/C(=C\\CC/C(C)=C/CC[C@]1(C)CCc2cc(O)cc(C)c2O1)CC/C=C(\\C)C(=O)O", "activity change, negative = inhibition": "-24.6%"},
      {"smiles": "CC[C@H](C)[C@H]1NC(=O)[C@@H](NC(=O)C(C)C)[C@@H](C)OC(=O)[C@H](COC(=O)CNC(C)=O)NC(=O)[C@@H]([C@@H](C)O)NC(=O)[C@H](Cc2ccccc2)N(C)C(=O)[C@H](c2ccc(OC)cc2)NC1=O", "note": "(Isobutyryl-T[d(aIle)][Phg(4-OMe)][NMeF][d(aThr)]S([Gly-Ac]); ester 1-C)", "activity change, negative = inhibition": "-11.4%"},
      {"smiles": "COC(=O)[C@@]1(C)CCC[C@]2(C)c3cc(OC)ccc3CC[C@@H]12", "activity change, negative = inhibition": "-0.556%"},
      {"smiles": "CC[C@@H]1C[C@@]2(CC)OC(=O)[C@@]3(CC)OC(=O)[C@@H]1[C@@H]23", "activity change, negative = inhibition": "-0.942%"},
      {"smiles": "CC[C@H](C)[C@H](NC(=O)C(Cc1ccc(O)cc1)NC(=O)C(Cc1c[nH]c2ccccc12)NC(=O)[C@H](C)N)C(=O)N1C(C(=O)NC(Cc2ccc(O)cc2)C(=O)O)CC2(c3ccc(O)cc3)c3ccccc3NC12", "note": "(stereo not given in full) (H-A[ξW][ξY]I[X4][ξY]-OH)", "activity change, negative = inhibition": "-8.41%"},
      {"smiles": "C[C@@]12CCC[C@@](C)(C(=O)OP(=O)(O)OC[C@H]3O[C@@H](n4cnc5c(N)ncnc54)[C@H](O)[C@@H]3O)[C@H]1C[C@@H](O)[C@@]13C[C@@H](CC[C@@H]21)[C@](C)(O)C3", "activity change, negative = inhibition": "-14.5%"},
      {"smiles": "COc1ccc2[nH]c3c(c2c1)CCN1C[C@H]2C[C@@H](OC(=O)c4cc(OC)c(OC)c(OC)c4)[C@H](OC)[C@@H](OC)[C@H]2C[C@H]31", "activity change, negative = inhibition": "-5.03%"},
      {"smiles": "C/C1=C/[C@@H](C)[C@H](O)[C@@H](O)/C=C/CC/C=C/C(=O)O[C@@H]1[C@H](C)C(=O)CCCC1CC(=O)NC(=O)C1", "activity change, negative = inhibition": "-1.67%"},
      {"smiles": "C[C@@]1(CCC(=O)Nc2c(O)ccc(C(=O)O)c2O)C(=O)C=C[C@]23C[C@H]4C[C@H](O[C@@]4(C)C2)C31", "note": "(stereo not given in full)", "activity change, negative = inhibition": "6.93%"},
      {"smiles": "C=CC(C)(C)C(=O)[C@@H](C)[C@@H]1CC[C@@](C)(C=C)O1", "activity change, negative = inhibition": "11.4%"},
      {"smiles": "CCCc1c2c([nH]c(=O)c1C)C(=O)c1[nH]c(=O)c(C)c(CCC)c1C2=O", "activity change, negative = inhibition": "-31.7%"},
      {"smiles": "COc1c(O)cc2oc(-c3ccccc3)cc(=O)c2c1O", "activity change, negative = inhibition": "-20.1%"},
      {"smiles": "C[n+]1cc2cc(C(N)=O)[nH]c3c(=N)c(Cl)c(N)c1c23", "activity change, negative = inhibition": "-11.6%"},
      {"smiles": "Cc1cc(O)cc2c1C(=O)c1c(O)cc(O)cc1C2=O", "activity change, negative = inhibition": "4.13%"},
      {"smiles": "CS/C=C/C(N)=O", "activity change, negative = inhibition": "-10.9%"},
      {"smiles": "CC(C)=CCC/C(C)=C/Cc1cc([C@@H]2CC(=O)c3c(cc(O)c(CC=C(C)C)c3O)O2)ccc1O", "activity change, negative = inhibition": "-22.1%"},
      {"smiles": "CC[C@H](O)CCCCC[C@@H]1NC(=O)[C@H]2CCCCN2C(=O)[C@H]([C@H](C)CC)NC(=O)[C@H](Cc2cn(OC)c3ccccc23)NC1=O", "activity change, negative = inhibition": "-34.2%"},
      {"smiles": "C/C(=C\\[C@H](C)C(=O)/C=C/CC1CC(=O)NC(=O)C1)[C@@H]1OC(=O)CCCC/C=C/[C@H](O)[C@@H](O)[C@@H]1C", "activity change, negative = inhibition": "-9.29%"},
      {"smiles": "COc1cc(C2OCC3C(c4ccc(O)c(OC)c4)OCC23)ccc1O", "note": "(stereo not given)", "activity change, negative = inhibition": "3.04% [at 9.14 µM]"},
      {"smiles": "C=C1[C@@]2(C)CC3C4(C)CCC(O)C(C)(C)C4CCC3(C)[C@]1(C(=O)OC)C(=O)C(C)(O)C2=O", "note": "(stereo not given in full)", "activity change, negative = inhibition": "-20.4%"},
      {"smiles": "CC[C@H](C)C(NC(=O)[C@@H](NC)C(C)C)C(=O)NC1C(=O)N(C)[C@@H](C(C)O)C(=O)N[C@@H](C(C)C)C(=O)N(C)[C@@H](CC(C)C)C(=O)NC(C(C)C)C(=O)N(C)[C@@H](C(C)C)C(=O)N(C)[C@@H](Cc2c[nH]c3cccc(OC)c23)C(=O)N[C@@H](C(C)C)C(=O)N[C@@H]([C@H](O)c2ccccc2)C(=O)N[C@@H](C(C)C)C(=O)O[C@@H]1C", "note": "(stereo partly drawn) (H-[NMeV][ξIle][ξThr(3R)(O-yl)][NMeThr(3ξ)]V[NMeL][ξV][NMeV][NMeTrp(4-OMe)]V[Phe(3R-OH)]V; ester 3-C)", "activity change, negative = inhibition": "51.2%"},
      {"smiles": "O=C1CCC(=O)N(O)CCCCCNC(=O)CCC(=O)N(O)CCCCCNC(=O)CCC(=O)N(O)CCCCCN1", "activity change, negative = inhibition": "-13%"},
      {"smiles": "COC12OC1(C13OC1(OC)C(=O)c1cc4cc(C)oc(=O)c4c(O)c1C3O)C(O)c1c(cc3cc(C)oc(=O)c3c1O)C2=O", "note": "(stereo not given)", "activity change, negative = inhibition": "-32.7%"},
      {"smiles": "C[C@@H]1C[C@H]2C[C@]3(CCCCN3C)[C@@H]3C[C@H]2[C@H](C1)N(C)C3", "activity change, negative = inhibition": "-24.5%"},
      {"smiles": "COC(=O)[C@]1([C@H]2CCC(=O)O2)CC(=O)c2c(O)cc(C)cc2O1", "activity change, negative = inhibition": "-10.4%"},
      {"smiles": "CCCCCC(=O)N[C@@H](CC(C)C)C(=O)N[C@H](C=O)CCC(=O)O", "note": "(Hexanoyl-Leu-Glu-aldehyde)", "activity change, negative = inhibition": "5.6%"},
      {"smiles": "COc1cc2ccc(=O)oc2c(O)c1O[C@@H]1O[C@H](CO)[C@@H](O)[C@H](O)[C@H]1O", "activity change, negative = inhibition": "7.6% [at 27.4 µM]"},
      {"smiles": "CN1CC[C@@]2([C@@]34CCN(C)[C@@H]3Nc3ccccc34)c3ccccc3N[C@@H]12", "activity change, negative = inhibition": "-29.5%"},
      {"smiles": "Oc1ccc(C2c3c(O)cc(O)cc3[C@@H]3C(c4ccc(O)cc4)c4c(O)cc(O)cc4[C@H]23)cc1", "note": "(stereo not given in full)", "activity change, negative = inhibition": "-26.7%"},
      {"smiles": "COc1ccc([C@@H]2c3cc(OC)c(OC)cc3C(=O)C(C)C2C)cc1OC", "note": "(stereo not given in full)", "activity change, negative = inhibition": "-15.8%"},
      {"smiles": "CC1(C)[C@H](Br)CC[C@]23C[C@]4(C)C(=O)CC12C[C@H]34", "activity change, negative = inhibition": "-20.5%"},
      {"smiles": "CCCCCCCCCC(=O)[C@@H]1C(=O)N[C@@H](CC(C)C)C(=O)N[C@H](C)C(=O)N2CCC[C@H]2C(=O)N[C@@H](C(C)C)C(=O)N[C@H]2CS[C@H]1CNC2=O", "note": "(cyclo(L[dA]PV[X1]))", "activity change, negative = inhibition": "-9.71%"},
      {"smiles": "C=C[C@@]1(C)CC[C@@H]([C@H](C)C(C)=O)O1", "activity change, negative = inhibition": "7.36%"},
      {"smiles": "CO[C@H]1[C@@H](OC(=O)/C(C)=C\\[C@@H]2O[C@@H]2[C@H]2O[C@H]2C)[C@H](O)[C@H](OCC23C[C@@H]4[C@H](C)CC[C@H]4C4(C=O)CC2C=C(C(C)C)C34C(=O)O)O[C@@H]1C", "note": "(stereo not given in full)", "activity change, negative = inhibition": "-16.9%"},
      {"smiles": "CN1C(=O)C2C(N=CN2C)N(C)C1=O", "note": "(stereo not given)", "activity change, negative = inhibition": "-27.5%"},
      {"smiles": "CCCCCCCCC[C@@H]1C[C@@H]2CC[C@H]3[C@@H](C(=O)OCCCCN=C(N)N)[C@@H](C)N=C(N1)N23", "activity change, negative = inhibition": "-28.8% [at 27.4 µM]"},
      {"smiles": "CCC1=C2CCCN3C(=O)O[C@H]([C@H]1OC(C)=O)[C@H]23", "activity change, negative = inhibition": "-13.8%"},
      {"smiles": "C[C@@H]1C(=O)[C@]23CC[C@H]1C[C@]21O[C@H]2C(C)(C)C=CC(=O)[C@@]23COC1=O", "activity change, negative = inhibition": "-23.8%"}
    ]}
  ]
}
